Measured values taken from PubChem BioAssay (Tox21).
Records with an inconclusive call do not appear. Active and inactive are the calls of the source. Unless noted, calls come from the whole dose curve.

Columns and labels:
[1] = Nuclear factor erythroid 2-related factor 2/antioxidant responsive element (Nrf2/ARE) small molecule agonists: qHTS cell viability counter screen in human keratinocytes (AID 1919968; active = well fitted curve in the direction sought with a large enough effect in the repeat runs; an effect the other way counts as inactive or inconclusive; note: nearly all actives have a fitted effect of over 55% in size)
Method in brief: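 Viability counter-screen: KeratinoSens reporter cells, DMSO-delivered compounds, 23 h at 37 C, CellTiter-Fluor fluorescence.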

[2] = Nuclear factor erythroid 2-related factor 2/antioxidant responsive element (Nrf2/ARE) small molecule agonists: luciferase reporter gene qHTS assay in human keratinocytes (AID 1919969); note: nearly all actives have a fitted effect of over 35% in size
[3] = biological target: Gonadotropin-releasing hormone receptor (Homo sapiens) (UniProt P30968); assay: Human gonadotropin-releasing hormone receptor (GnRHR) small molecule agonists, calcium flux assay in GnRHR-HEK293 cells (AID 1920063); note: nearly all actives have a fitted effect of over 35% in size
Method in brief: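 Tox21-format agonist screen using human GnRHR-expressing HEK293 cells and a fluorescent calcium dye; kinetic 3-min fluorescence reading after compound addition, 15-point concentration series run in triplicate.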

[4] = biological target: KiSS-1 receptor (Homo sapiens) (UniProt Q969F8); assay: Human kisspeptin (KISS1R) small molecule agonists, calcium flux assay in KISS1R-HEK293 cells (AID 1920064; active = well fitted curve in the direction sought with a large enough effect in the repeat runs; an effect the other way counts as inactive or inconclusive)
Method in brief: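 Intracellular calcium mobilization in KISS1R-HEK293 cells was recorded by fluorescence (Ex/Em 480/540) for 3 min following compound addition to cells pre-loaded 1 h with calcium dye.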

[5] = p53 small molecule agonists, cell-based qHTS assay with human liver microsomes (AID 1963577);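 note: p53 response element beta-lactamase reporter cells with liver microsomes plus NADPH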
Method in brief: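 HLM-supplemented p53RE-bla reporter assay: 16 h compound exposure at 37 C, microsomes and NADPH each 0.5 mg/mL final, read by fluorescence intensity.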

[6] = p53 small molecule agonists, cell-based qHTS assay with rat liver microsomes (AID 1963578)
Method in brief: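 Quantitative HTS of the Tox21 10K library: p53RE-bla cells, rat liver microsomes plus NADPH at 0.5 mg/mL final each, 16 h at 37 C, beta-lactamase fluorescence detection.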

[7] = p53 small molecule agonists, cell-based qHTS assay with human liver microsomes: qHTS cell viability counter screen (AID 1963579); note: nearly all actives have a fitted effect of over 45% in size
Method in brief: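 Viability of p53RE-bla cells is measured as CellTiter-Glo luminescence following a 16 h, 37 C incubation with compound, liver microsomes from human donors and NADPH.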

[8] = p53 small molecule agonists, cell-based qHTS assay with rat liver microsomes: qHTS cell viability counter screen (AID 1963580); note: nearly all actives have a fitted effect of over 45% in size
Method in brief: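 Viability is assessed in parallel with the p53 reporter read: HCT-116 p53RE-bla cells receive compounds plus rat microsomes and NADPH (0.5 mg/mL final apiece), incubate 16 h at 37 C, and then CellTiter-Glo luminescence is recorded.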

[9] = p53 small molecule agonists, cell-based qHTS assay: qHTS cell viability counter screen (AID 1963581); note: nearly all actives have a fitted effect of over 45% in size
Method in brief: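 Compounds are pinned onto HCT-116 p53RE-bla cells and left 16 h at 37 C. Following the reporter FRET read, ATP is quantified by CellTiter-Glo luminescence after 30 min at room temperature.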

[10] = cAMP Responsive Elements (CRE) small molecule agonists, cell-based qHTS assay (AID 1963590)
Method in brief: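 FRET-based beta-lactamase readout (LiveBLAzer B/G, 2 h RT) quantified CRE activation in HEK 293T CRE-bla cells after 3 h treatment with DMSO-dissolved compounds.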

[11] = cAMP Responsive Elements (CRE) small molecule antagonists, cell-based qHTS assay (AID 1963591; active = well fitted inhibition curve with a large enough effect in the signal ratio in the repeat runs, not every such curve was filed as active; the % refers to the signal ratio)
Method in brief: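 qHTS in CRE-bla HEK 293T cells: compound in DMSO, then 0.25 uM NKH477 (final), 3 h at 37 °C/5% CO2; beta-lactamase FRET read-out after 2 h substrate incubation.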

[12] = biological target: Beta-2 adrenergic receptor (Homo sapiens) (UniProt P07550); assay: Adrenergic beta2 receptor (ADRB2) small molecule antagonists, cell-based qHTS assay (AID 1963592); note: series mostly up to about 92 µM; nearly all actives have a fitted effect of over 50% in size
Method in brief: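 Cells (CHO, stable ADRB2 overexpression) incubated 18-20hr at 37C; compounds added from DMSO; agonist mix (1nM isoproterenol, 100uM IBMX, 25uM Ro-20-1724) added; 0.5hr RT; d2-cAMP and anti-cAMP-cryptate added; 1hr RT; 665/615 nm read.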

[13] = biological target: D(2) dopamine receptor (Homo sapiens) (UniProt P14416); assay: Dopamine D2 receptor (DRD2) small molecule agonists, cell-based qHTS assay (AID 1963594); note: nearly all actives have a fitted effect of over 35% in size
Method in brief: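 HEK293 cells stably expressing human DRD2, pre-treated with PDE inhibitor Ro20-1724 (0.1 mM final) and compound 10 min at room temperature, then stimulated with NKH477 (200nM […]) for 30 min. cAMP read by HTRF (665/620 nm).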

[14] = p53 small molecule agonists, cell-based qHTS assay (AID 1963582; active = well fitted activation curve with a large enough effect in the signal ratio in the repeat runs, not every such curve was filed as active; the % refers to the signal ratio)
Method in brief: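 Agonist activity was scored from beta-lactamase FRET fluorescence in p53RE-bla cells treated 16 h at 37 C with compounds in DMSO, substrate incubation being 2 h at room temperature.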

[15] = biological target: 5-hydroxytryptamine receptor 2A (Homo sapiens) (UniProt P28223); assay: 5-hydroxytryptamine receptor 2A (HTR2A) small molecule antagonists, cell-based qHTS assay (AID 1963586); note: nearly all actives have a fitted effect of over 45% in size; note: potency is the fitted concentration of half-maximal effect
Method in brief: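 Antagonist-mode intracellular calcium assay: DOI (4 nM) added after 5 min compound pre-incubation at room temperature to dye-loaded HTR2A-CHO cells. Fluorescence followed for 3 min, sampled every second.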

[16] = biological target: 5-hydroxytryptamine receptor 2A (Homo sapiens) (UniProt P28223); assay: 5-hydroxytryptamine receptor 2A (HTR2A) small molecule agonists, cell-based qHTS assay (AID 1963587); note: nearly all actives have a fitted effect of over 30% in size
Method in brief: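 CHO cells stably expressing human HTR2A, plated 18 h, loaded with calcium dye 1 h at 37 C. Agonist mode: compounds added and intracellular calcium fluorescence recorded kinetically for 2 min at 1 sec intervals.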

[17] = biological target: Muscarinic acetylcholine receptor M1 (Homo sapiens) (UniProt P11229); assay: Cholinergic receptor muscarinic 1 (CHRM1) small molecule antagonists, cell-based qHTS assay (AID 1963588); note: nearly all actives have a fitted effect of over 40% in size; note: potency is the fitted concentration of half-maximal effect
Method in brief: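 CHRM1-CHO calcium-flux assay, antagonist mode. Cells were seeded 18 h, dye-loaded 1 h at 37 C and given compound for 5 min at RT, then acetylcholine was added at 50nM. FDSS fluorescence was read 3 min; 15 concentrations, three runs.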

[18] = biological target: Muscarinic acetylcholine receptor M1 (Homo sapiens) (UniProt P11229); assay: Cholinergic receptor muscarinic 1 (CHRM1) small molecule agonists, cell-based qHTS assay (AID 1963589); note: nearly all actives have a fitted effect of over 35% in size
Method in brief: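 Stable CHRM1-CHO cells (human receptor) were incubated 18 h, dye-loaded for 1 h at 37 C and exposed to test compounds for agonist activity, with calcium-dependent fluorescence followed kinetically.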

[19] = biological target: Beta-2 adrenergic receptor (Homo sapiens) (UniProt P07550); assay: Adrenergic beta2 receptor (ADRB2) small molecule agonists, cell-based qHTS assay (AID 1963593); note: potency is the fitted concentration of half-maximal effect;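 for activation: CHO cells stably overexpressing human ADRB2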
Method in brief: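 CHO cells stably over-expressing ADRB2 were plated overnight at 37C, then dosed with compounds plus a stimulation mix containing 100uM IBMX and 25uM Ro-20-1724 for 0.5hr at room temperature. cAMP was measured by HTRF competition, 1hr.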

[20] = biological target: D(2) dopamine receptor (Homo sapiens) (UniProt P14416); assay: Dopamine D2 receptor (DRD2) small molecule antagonists, cell-based qHTS assay (AID 1963595; active = well fitted inhibition curve with a large enough effect in the signal ratio in the repeat runs, with a control signal flat; the % refers to the signal ratio)
Method in brief: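 Human DRD2 antagonist qHTS measuring cAMP by HTRF. The cells are exposed to compound for 10 min, then to NKH477 (200 nM) and quinpirole (12 nM) for 30 min at RT, with Ro20-1724 (0.1 mM) present throughout.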
% is set by controls: 0 for no effect and ±100 for the full control effect.

Chain of 5-hydroxytryptamine receptor 2A (Homo sapiens) (P28223 whole entry, looked up): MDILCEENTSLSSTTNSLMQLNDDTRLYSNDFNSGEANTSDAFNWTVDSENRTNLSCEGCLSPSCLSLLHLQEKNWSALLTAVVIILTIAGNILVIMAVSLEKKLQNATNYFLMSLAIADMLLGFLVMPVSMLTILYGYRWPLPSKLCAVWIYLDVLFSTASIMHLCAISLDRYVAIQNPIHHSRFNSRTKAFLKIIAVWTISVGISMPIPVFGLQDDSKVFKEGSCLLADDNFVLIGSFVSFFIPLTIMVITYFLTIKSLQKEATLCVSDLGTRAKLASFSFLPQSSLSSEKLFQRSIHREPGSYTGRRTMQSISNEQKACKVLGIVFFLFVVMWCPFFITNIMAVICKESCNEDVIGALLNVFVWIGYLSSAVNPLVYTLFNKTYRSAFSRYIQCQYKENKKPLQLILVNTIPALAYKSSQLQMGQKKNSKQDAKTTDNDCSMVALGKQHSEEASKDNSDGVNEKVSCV
Chain of Beta-2 adrenergic receptor (Homo sapiens) (P07550 whole entry, looked up): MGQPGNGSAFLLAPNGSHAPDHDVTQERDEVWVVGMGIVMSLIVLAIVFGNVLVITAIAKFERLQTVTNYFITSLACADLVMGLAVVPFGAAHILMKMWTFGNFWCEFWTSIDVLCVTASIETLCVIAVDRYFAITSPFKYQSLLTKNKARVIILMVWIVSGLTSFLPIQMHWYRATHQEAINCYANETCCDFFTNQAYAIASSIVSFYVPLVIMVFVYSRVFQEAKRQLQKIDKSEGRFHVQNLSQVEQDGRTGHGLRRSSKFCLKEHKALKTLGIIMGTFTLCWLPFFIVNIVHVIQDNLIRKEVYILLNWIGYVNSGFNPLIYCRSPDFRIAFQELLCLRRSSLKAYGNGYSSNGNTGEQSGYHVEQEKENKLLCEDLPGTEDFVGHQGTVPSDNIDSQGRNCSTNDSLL
Chain of Muscarinic acetylcholine receptor M1 (Homo sapiens) (P11229 whole entry, looked up): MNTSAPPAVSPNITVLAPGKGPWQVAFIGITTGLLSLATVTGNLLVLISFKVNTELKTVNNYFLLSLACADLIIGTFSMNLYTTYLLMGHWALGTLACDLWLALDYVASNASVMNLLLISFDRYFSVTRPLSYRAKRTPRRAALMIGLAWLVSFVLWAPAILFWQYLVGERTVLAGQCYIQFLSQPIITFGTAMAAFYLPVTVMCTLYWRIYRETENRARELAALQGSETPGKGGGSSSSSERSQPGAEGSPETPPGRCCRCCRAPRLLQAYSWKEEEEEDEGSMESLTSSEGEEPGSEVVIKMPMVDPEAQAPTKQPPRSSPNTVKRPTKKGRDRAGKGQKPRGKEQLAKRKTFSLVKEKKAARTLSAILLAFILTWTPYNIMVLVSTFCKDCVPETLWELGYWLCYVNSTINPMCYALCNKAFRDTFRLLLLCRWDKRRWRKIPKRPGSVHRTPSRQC
Chain of Gonadotropin-releasing hormone receptor (Homo sapiens) (P30968 whole entry, looked up): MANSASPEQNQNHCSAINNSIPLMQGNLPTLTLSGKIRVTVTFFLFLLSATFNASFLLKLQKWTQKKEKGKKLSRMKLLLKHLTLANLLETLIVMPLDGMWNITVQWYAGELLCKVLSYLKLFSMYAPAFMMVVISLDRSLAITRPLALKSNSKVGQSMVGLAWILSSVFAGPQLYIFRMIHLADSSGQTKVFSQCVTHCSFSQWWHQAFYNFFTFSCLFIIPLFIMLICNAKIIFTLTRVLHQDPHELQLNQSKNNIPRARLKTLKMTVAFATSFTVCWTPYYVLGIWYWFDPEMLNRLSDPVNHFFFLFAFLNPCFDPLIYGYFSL
Chain of KiSS-1 receptor (Homo sapiens) (Q969F8 whole entry, looked up): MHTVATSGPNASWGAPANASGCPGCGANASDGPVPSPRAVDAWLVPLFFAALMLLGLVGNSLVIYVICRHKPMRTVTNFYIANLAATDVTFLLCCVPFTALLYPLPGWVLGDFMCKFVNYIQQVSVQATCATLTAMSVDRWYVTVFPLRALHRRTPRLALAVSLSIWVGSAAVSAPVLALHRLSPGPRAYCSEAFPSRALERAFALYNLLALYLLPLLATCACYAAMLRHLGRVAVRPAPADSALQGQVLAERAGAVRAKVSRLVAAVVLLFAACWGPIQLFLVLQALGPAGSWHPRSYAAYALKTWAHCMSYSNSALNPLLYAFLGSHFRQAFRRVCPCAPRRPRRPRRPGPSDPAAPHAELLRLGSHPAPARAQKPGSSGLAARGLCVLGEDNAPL
Chain of D(2) dopamine receptor (Homo sapiens) (P14416 whole entry, looked up): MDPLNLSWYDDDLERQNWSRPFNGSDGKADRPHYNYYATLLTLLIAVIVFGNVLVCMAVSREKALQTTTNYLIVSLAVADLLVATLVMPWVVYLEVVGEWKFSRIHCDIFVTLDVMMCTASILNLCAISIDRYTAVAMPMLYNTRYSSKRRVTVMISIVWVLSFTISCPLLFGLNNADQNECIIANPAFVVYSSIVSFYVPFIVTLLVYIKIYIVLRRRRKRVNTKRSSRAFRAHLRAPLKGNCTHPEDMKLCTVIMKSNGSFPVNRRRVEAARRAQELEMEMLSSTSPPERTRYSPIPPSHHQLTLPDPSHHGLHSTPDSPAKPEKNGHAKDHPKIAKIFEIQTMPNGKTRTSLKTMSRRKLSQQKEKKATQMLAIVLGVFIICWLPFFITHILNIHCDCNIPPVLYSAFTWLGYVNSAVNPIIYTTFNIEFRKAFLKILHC

Nc1ccc(S(=O)(=O)Nc2ccnn2-c2ccccc2)cc1
inactive: activity change, negative = cytotoxicity [1] 8.64% [at 19 µM] | activity, positive = activation [2] 4.54% [at 19 µM] | activity change [3] -0.562% [at 11.8 µM, stronger effect = higher value] | activation [4] 15% [at 15.8 µM] | activation [5] 4.03% [at 13.5 µM] | activation [6] 0.115% [at 13.6 µM] | activity change, negative = cytotoxicity [7] 1.97% [at 13.5 µM] | activity change, negative = cytotoxicity [8] -1.12% [at 13.5 µM] | activity change, negative = cytotoxicity [9] -3.47% [at 13.5 µM] | activation [10] -0.057% [at 19 µM] | activity change, negative = inhibition [11] 0.401% [at 18.9 µM] | activity change, negative = inhibition [12] 0.77% [at 19 µM] | activation [13] -21.6% [at 19 µM]

CCc1nnc(NS(=O)(=O)c2ccc(N)cc2)s1
inactive: Potency [1] | Potency [2] | Potency [3] | outcome [4] | Potency [5] | Potency [6] | Potency [8] | Potency [9] | Potency [14] | Potency [15] | Potency [16] | Potency [17] | Potency [18] | Potency [10] | Potency [11] | Potency [12] | Potency [19] | Potency [13] | Potency [20]

CCCCOc1ccc(C(=O)CCN2CCCCC2)cc1
active: Potency [17] 10.3 µM | Potency [19] 13.3 µM
inactive: Potency [1] | Potency [2] | Potency [3] | outcome [4] | Potency [5] | Potency [6] | Potency [7] | Potency [8] | Potency [9] | Potency [16] | Potency [18] | Potency [10] | Potency [11] | Potency [13] | Potency [20]

CCc1nn(C2CCCCC2)c2cc(C3(C#N)CCC(C(=O)O)CC3)ccc12 (stereo unspecified)
inactive: Potency [1] | Potency [2] | Potency [3] | outcome [4] | Potency [5] | Potency [6] | Potency [7] | Potency [8] | Potency [16] | Potency [17] | Potency [18] | Potency [12] | Potency [13] | Potency [20]

CCc1ccc(CC)cc1
inactive: Potency [1] | Potency [2] | Potency [3] | outcome [4] | Potency [5] | Potency [6] | Potency [7] | Potency [9] | Potency [14] | Potency [16] | Potency [18] | Potency [10] | Potency [12] | Potency [19] | Potency [20]

Cc1ccc(Cl)c(OCC(O)CNC(C)(C)C)c1 (stereo unspecified)
inactive: Potency [1] | Potency [2] | Potency [3] | outcome [4] | Potency [5] | Potency [6] | Potency [7] | Potency [8] | Potency [14] | Potency [16] | Potency [17] | Potency [18] | Potency [10] | Potency [11] | Potency [13] | Potency [20]

NCc1ccco1
inactive: Potency [1] | Potency [2] | Potency [3] | outcome [4] | Potency [5] | Potency [7] | Potency [8] | Potency [9] | Potency [14] | Potency [15] | Potency [16] | Potency [17] | Potency [18] | Potency [11] | Potency [12] | Potency [20]

CN1CCCC(n2nc(Cc3ccc(Cl)cc3)c3ccccc3c2=O)CC1 (stereo unspecified)
active: Potency [15] 0.46 µM
inactive: Potency [1] | Potency [2] | Potency [3] | outcome [4] | Potency [6] | Potency [8] | Potency [14] | Potency [16] | Potency [18] | Potency [13]
